Results filed as inconclusive are left out. A call without a number means that no potency is given here. The source made the active and inactive calls. Unless noted, calls come from the whole dose curve.
What was measured:
[1] = Nuclear factor erythroid 2-related factor 2/antioxidant responsive element (Nrf2/ARE) small molecule agonists: qHTS cell viability counter screen in human keratinocytes (AID 1919968; active = well fitted curve in the direction sought with a large enough effect in the repeat runs; an effect the other way counts as inactive or inconclusive; note: nearly all actives have a fitted effect of over 55% in size; note: potency is the fitted concentration of half-maximal effect)
Outline: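 KeratinoSens cells (HaCaT keratinocytes stably carrying an ARE-luciferase reporter) were seeded at 1,500 cells/well and rested 5 h at 37 C/5% CO2. They were then exposed to compounds in DMSO for 23 h. Viability was read by CellTiter-Fluor fluorescence after 1 h.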

[2] = Nuclear factor erythroid 2-related factor 2/antioxidant responsive element (Nrf2/ARE) small molecule agonists: luciferase reporter gene qHTS assay in human keratinocytes (AID 1919969); note: nearly all actives have a fitted effect of over 35% in size; note: potency is the fitted concentration of half-maximal effect
[3] = biological target: Gonadotropin-releasing hormone receptor (Homo sapiens) (UniProt P30968); test: Human gonadotropin-releasing hormone receptor (GnRHR) small molecule agonists, calcium flux assay in GnRHR-HEK293 cells (AID 1920063); note: nearly all actives have a fitted effect of over 35% in size
Outline: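 HEK293 cells stably expressing human GnRHR were plated 18 h at 37 °C, loaded with calcium dye 1 h at 37 °C, then given compound in agonist mode; fluorescence (Ex/Em 480/540) read kinetically for 3 min at 1 s intervals.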

[4] = biological target: KiSS-1 receptor (Homo sapiens) (UniProt Q969F8); test: Human kisspeptin (KISS1R) small molecule agonists, calcium flux assay in KISS1R-HEK293 cells (AID 1920064; active = well fitted curve in the direction sought with a large enough effect in the repeat runs; an effect the other way counts as inactive or inconclusive)
Outline: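 HEK293 cells stably expressing human KISS1R were plated 18 h at 37 °C, loaded with calcium dye for 1 h at 37 °C, then given compound by pin tool. Fluorescence (Ex/Em 480/540) was read kinetically for 3 min.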

[5] = G protein-coupled receptor (GPCR) small molecule agonists, calcium flux assay: HEK293 wild type cell line counter screen (AID 1920065)
Outline: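 Cells were plated and cultured 18 h at 37 C/5% CO2, then loaded with calcium dye for 1 h at 37 C. Compounds in DMSO were pin-transferred in agonist mode, and fluorescence (Ex/Em 480/540) was read kinetically for 3 min at 1 s intervals.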

[6] = p53 small molecule agonists, cell-based qHTS assay with human liver microsomes (AID 1963577);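 note: p53 response element beta-lactamase reporter cells with liver microsomes plus NADPH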
Outline: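 HLM-supplemented p53RE-bla reporter assay: 16 h compound exposure at 37 C, microsomes and NADPH each 0.5 mg/mL final, read by fluorescence intensity.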

[7] = p53 small molecule agonists, cell-based qHTS assay with rat liver microsomes (AID 1963578)
Outline: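 Quantitative HTS of the Tox21 10K library: p53RE-bla cells, rat liver microsomes plus NADPH at 0.5 mg/mL final each, 16 h at 37 C, beta-lactamase fluorescence detection.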

[8] = p53 small molecule agonists, cell-based qHTS assay with human liver microsomes: qHTS cell viability counter screen (AID 1963579); note: nearly all actives have a fitted effect of over 45% in size; note: potency is the fitted concentration of half-maximal effect
Outline: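 Viability of p53RE-bla cells is measured as CellTiter-Glo luminescence following a 16 h, 37 C incubation with compound, liver microsomes from human donors and NADPH.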

[9] = p53 small molecule agonists, cell-based qHTS assay with rat liver microsomes: qHTS cell viability counter screen (AID 1963580); note: nearly all actives have a fitted effect of over 45% in size; note: potency is the fitted concentration of half-maximal effect
Outline: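 In HCT-116 cells carrying a p53 response element-bla reporter, compounds were metabolically activated in situ by rat liver microsomes with NADPH over 16 h. Cell ATP content then served as the cytotoxicity measure.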

[10] = p53 small molecule agonists, cell-based qHTS assay: qHTS cell viability counter screen (AID 1963581); note: nearly all actives have a fitted effect of over 45% in size; note: potency is the fitted concentration of half-maximal effect
Outline: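 p53RE-bla HCT-116 cells were exposed to compounds for 16 h at 37 C; after the beta-lactamase FRET read in the same wells, CellTiter-Glo was added and luminescence (intracellular ATP) read after 30 min at room temperature.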

[11] = biological target: 5-hydroxytryptamine receptor 2A (Homo sapiens) (UniProt P28223); test: 5-hydroxytryptamine receptor 2A (HTR2A) small molecule agonists, cell-based qHTS assay (AID 1963587); note: nearly all actives have a fitted effect of over 30% in size
Outline: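 HTR2A-CHO cells, plated 18 h at 37 C/5% CO2, dye-loaded 1 h at 37 C; compounds in DMSO added by pin tool (agonist mode). Intracellular calcium flux read as kinetic fluorescence on FDSS over 2 min at 1 s intervals.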

[12] = biological target: Muscarinic acetylcholine receptor M1 (Homo sapiens) (UniProt P11229); test: Cholinergic receptor muscarinic 1 (CHRM1) small molecule antagonists, cell-based qHTS assay (AID 1963588); note: nearly all actives have a fitted effect of over 40% in size
Outline: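 CHRM1-CHO calcium-flux assay, antagonist mode. Cells were seeded 18 h, dye-loaded 1 h at 37 C and given compound for 5 min at RT, then acetylcholine was added at 50nM. FDSS fluorescence was read 3 min; 15 concentrations, three runs.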

[13] = biological target: Muscarinic acetylcholine receptor M1 (Homo sapiens) (UniProt P11229); test: Cholinergic receptor muscarinic 1 (CHRM1) small molecule agonists, cell-based qHTS assay (AID 1963589); note: nearly all actives have a fitted effect of over 35% in size
Outline: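 CHO cells stably expressing human CHRM1, seeded 18 h at 37 C/5% CO2, dye-loaded 1 h at 37 C, then given compound in agonist mode; intracellular calcium fluorescence read kinetically at 1 s intervals. Fifteen concentrations, three independent runs.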

[14] = biological target: Beta-2 adrenergic receptor (Homo sapiens) (UniProt P07550); test: Adrenergic beta2 receptor (ADRB2) small molecule antagonists, cell-based qHTS assay (AID 1963592); note: series mostly up to about 92 µM; nearly all actives have a fitted effect of over 50% in size
Outline: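 Cells (CHO, stable ADRB2 overexpression) incubated 18-20hr at 37C; compounds added from DMSO; agonist mix (1nM isoproterenol, 100uM IBMX, 25uM Ro-20-1724) added; 0.5hr RT; d2-cAMP and anti-cAMP-cryptate added; 1hr RT; 665/615 nm read.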

[15] = biological target: D(2) dopamine receptor (Homo sapiens) (UniProt P14416); test: Dopamine D2 receptor (DRD2) small molecule antagonists, cell-based qHTS assay (AID 1963595; active = well fitted inhibition curve with a large enough effect in the signal ratio in the repeat runs, with a control signal flat; the % refers to the signal ratio)
Outline: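 HEK293 cells stably expressing DRD2 were preincubated with 0.1 mM Ro20-1724, then with compound for 10 min at room temperature. Cells were stimulated with 200 nM NKH477 plus 12 nM quinpirole for 30 min, and cAMP was read by HTRF.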

[16] = cAMP Responsive Elements (CRE) small molecule agonists, cell-based qHTS assay (AID 1963590)
Outline: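 CRE-bla HEK 293T cells in DMEM with 10% dialyzed FBS, NEAA, pyruvate and 25 mM HEPES were plated 18 h at 37 C/5% CO2, then exposed to compounds in DMSO for 3 h before LiveBLAzer B/G FRET substrate addition.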

[17] = biological target: D(2) dopamine receptor (Homo sapiens) (UniProt P14416); test: Dopamine D2 receptor (DRD2) small molecule agonists, cell-based qHTS assay (AID 1963594); note: nearly all actives have a fitted effect of over 35% in size
Outline: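 HEK293 cells stably expressing DRD2 were cultured 24 h at 37 C, then given Ro20-1724 (0.1 mM final) and compounds for 10 min at room temperature. NKH477 (200nM) was then added for 30 min. cAMP was read by HTRF.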

[18] = p53 small molecule agonists, cell-based qHTS assay (AID 1963582; active = well fitted activation curve with a large enough effect in the signal ratio in the repeat runs, not every such curve was filed as active; the % refers to the signal ratio)
Outline: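 p53RE-bla beta-lactamase reporter cells rested 5 h at 37 C/5% CO2, then received compounds in DMSO by pin transfer and were incubated 16 h at 37 C. LiveBLAzer B/G FRET substrate was loaded for 2 h at room temperature before fluorescence reading.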

[19] = cAMP Responsive Elements (CRE) small molecule antagonists, cell-based qHTS assay (AID 1963591; active = well fitted inhibition curve with a large enough effect in the signal ratio in the repeat runs, not every such curve was filed as active; the % refers to the signal ratio)
Outline: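 CRE-bla HEK293T cells were plated 18 h at 37 °C/5% CO2, pinned with compound in DMSO, then stimulated with NKH477 at 0.25 uM final for 3 h. LiveBLAzer B/G FRET substrate was added and plates incubated 2 h at room temperature.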

[20] = biological target: 5-hydroxytryptamine receptor 2A (Homo sapiens) (UniProt P28223); test: 5-hydroxytryptamine receptor 2A (HTR2A) small molecule antagonists, cell-based qHTS assay (AID 1963586); note: nearly all actives have a fitted effect of over 45% in size
Outline: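 Antagonist-mode intracellular calcium assay: DOI (4 nM) added after 5 min compound pre-incubation at room temperature to dye-loaded HTR2A-CHO cells. Fluorescence followed for 3 min, sampled every second.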

Chain of Muscarinic acetylcholine receptor M1 (Homo sapiens) (P11229 whole entry, looked up): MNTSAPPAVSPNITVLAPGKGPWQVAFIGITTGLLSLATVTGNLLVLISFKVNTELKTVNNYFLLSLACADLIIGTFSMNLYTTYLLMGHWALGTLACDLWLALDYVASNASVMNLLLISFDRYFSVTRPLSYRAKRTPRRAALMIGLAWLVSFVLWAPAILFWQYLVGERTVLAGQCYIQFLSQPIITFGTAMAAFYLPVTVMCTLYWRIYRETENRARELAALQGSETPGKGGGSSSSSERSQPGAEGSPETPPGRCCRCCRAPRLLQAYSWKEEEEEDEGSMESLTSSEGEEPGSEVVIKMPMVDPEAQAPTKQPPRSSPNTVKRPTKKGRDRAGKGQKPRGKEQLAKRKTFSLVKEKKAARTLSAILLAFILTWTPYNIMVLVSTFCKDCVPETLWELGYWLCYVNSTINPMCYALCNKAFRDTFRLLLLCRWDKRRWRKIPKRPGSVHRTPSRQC
Chain of Beta-2 adrenergic receptor (Homo sapiens) (P07550 whole entry, looked up): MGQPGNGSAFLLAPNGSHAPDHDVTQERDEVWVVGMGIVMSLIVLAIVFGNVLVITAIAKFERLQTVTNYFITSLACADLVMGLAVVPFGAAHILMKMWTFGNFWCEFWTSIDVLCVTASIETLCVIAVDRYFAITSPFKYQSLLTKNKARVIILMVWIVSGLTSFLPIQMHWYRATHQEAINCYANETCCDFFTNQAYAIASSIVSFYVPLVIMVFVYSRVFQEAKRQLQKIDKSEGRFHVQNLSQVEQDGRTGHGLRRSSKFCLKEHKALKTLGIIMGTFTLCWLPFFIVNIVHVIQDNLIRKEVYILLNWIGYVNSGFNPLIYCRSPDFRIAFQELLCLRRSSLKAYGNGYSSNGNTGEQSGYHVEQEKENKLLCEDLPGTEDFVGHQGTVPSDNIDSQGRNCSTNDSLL
Chain of D(2) dopamine receptor (Homo sapiens) (P14416 whole entry, looked up): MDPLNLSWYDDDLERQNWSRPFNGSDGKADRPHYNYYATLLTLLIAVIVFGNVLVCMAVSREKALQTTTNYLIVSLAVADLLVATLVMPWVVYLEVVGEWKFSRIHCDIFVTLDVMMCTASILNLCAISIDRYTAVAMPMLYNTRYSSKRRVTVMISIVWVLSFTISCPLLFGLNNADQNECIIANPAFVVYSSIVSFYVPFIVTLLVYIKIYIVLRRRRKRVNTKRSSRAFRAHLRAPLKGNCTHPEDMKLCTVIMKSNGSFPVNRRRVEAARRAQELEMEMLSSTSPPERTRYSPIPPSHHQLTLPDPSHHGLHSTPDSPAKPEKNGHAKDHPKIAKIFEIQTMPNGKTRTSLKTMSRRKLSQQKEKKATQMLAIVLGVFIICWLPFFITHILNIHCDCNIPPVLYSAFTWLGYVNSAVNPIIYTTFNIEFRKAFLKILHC
Chain of 5-hydroxytryptamine receptor 2A (Homo sapiens) (P28223 whole entry, looked up): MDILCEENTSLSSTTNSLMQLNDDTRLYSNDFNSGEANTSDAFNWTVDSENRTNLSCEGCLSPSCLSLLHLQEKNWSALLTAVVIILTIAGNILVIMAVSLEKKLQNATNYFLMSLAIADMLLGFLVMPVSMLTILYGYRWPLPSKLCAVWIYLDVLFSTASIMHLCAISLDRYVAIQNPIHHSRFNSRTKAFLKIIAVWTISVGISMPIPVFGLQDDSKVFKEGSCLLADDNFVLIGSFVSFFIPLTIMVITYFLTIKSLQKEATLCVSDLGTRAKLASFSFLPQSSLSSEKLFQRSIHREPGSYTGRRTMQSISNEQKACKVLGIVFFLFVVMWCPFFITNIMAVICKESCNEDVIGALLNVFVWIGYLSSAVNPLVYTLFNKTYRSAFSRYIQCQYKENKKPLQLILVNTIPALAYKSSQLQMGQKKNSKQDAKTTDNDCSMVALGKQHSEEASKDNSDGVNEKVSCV
Chain of KiSS-1 receptor (Homo sapiens) (Q969F8 whole entry, looked up): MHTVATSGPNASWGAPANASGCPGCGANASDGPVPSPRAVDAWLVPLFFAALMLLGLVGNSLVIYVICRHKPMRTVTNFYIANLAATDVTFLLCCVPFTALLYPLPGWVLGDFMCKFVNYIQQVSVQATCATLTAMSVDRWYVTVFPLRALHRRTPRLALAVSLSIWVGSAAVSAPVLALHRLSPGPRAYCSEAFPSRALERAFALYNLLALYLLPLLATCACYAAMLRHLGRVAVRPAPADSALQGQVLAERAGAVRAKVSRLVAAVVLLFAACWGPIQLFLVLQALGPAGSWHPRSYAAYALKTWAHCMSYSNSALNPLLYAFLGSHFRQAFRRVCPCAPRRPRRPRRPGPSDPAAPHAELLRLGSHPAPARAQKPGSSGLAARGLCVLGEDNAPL
Chain of Gonadotropin-releasing hormone receptor (Homo sapiens) (P30968 whole entry, looked up): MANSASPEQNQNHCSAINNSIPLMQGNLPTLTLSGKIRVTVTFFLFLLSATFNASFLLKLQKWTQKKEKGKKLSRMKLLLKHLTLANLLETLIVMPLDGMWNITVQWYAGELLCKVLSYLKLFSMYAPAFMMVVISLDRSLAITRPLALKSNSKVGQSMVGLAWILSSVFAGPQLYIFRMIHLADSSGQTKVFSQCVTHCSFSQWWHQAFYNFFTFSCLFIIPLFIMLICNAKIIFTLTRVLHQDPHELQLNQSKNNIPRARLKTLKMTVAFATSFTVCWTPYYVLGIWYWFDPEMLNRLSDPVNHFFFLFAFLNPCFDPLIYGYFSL

| SMILES | Potency [1] | Potency [2] | Potency [3] | Potency [4] | Potency [5] | Potency [6] | Potency [7] | Potency [8] | Potency [9] | Potency [10] | Potency [11] | Potency [12] | Potency [13] | Potency [14] | Potency [15] | Potency [16] | Potency [17] | Potency [18] | Potency [19] | Potency [20] |
| --- | --- | --- | --- | --- | --- | --- | --- | --- | --- | --- | --- | --- | --- | --- | --- | --- | --- | --- | --- | --- |
| COC1=CC(=O)O[C@@H](/C=C/c2ccc3c(c2)OCO3)C1 | inactive | inactive | inactive | inactive | inactive | inactive | inactive | inactive | inactive | inactive | inactive | inactive | inactive | inactive | inactive | – | – | – | – | – |
| O=C(N[C@H]1CN2CCC1CC2)c1cc2ccoc2cn1 | inactive | inactive | inactive | inactive | inactive | inactive | inactive | inactive | inactive | inactive | – | – | inactive | inactive | inactive | inactive | inactive | – | – | – |
| N#Cc1sc2c(=O)c3ccccc3c(=O)c=2sc1C#N | 6.11 µM (active) | 2.17 µM (active) | inactive | inactive | inactive | inactive | inactive | 5.13 µM (active) | 16.2 µM (active) | 4.08 µM (active) | inactive | inactive | inactive | inactive | inactive | – | inactive | – | – | – |
| C#CC(O)(C=CCl)CC (stereo unspecified) | inactive | inactive | inactive | inactive | inactive | inactive | inactive | inactive | inactive | – | inactive | inactive | inactive | inactive | inactive | inactive | inactive | inactive | inactive | – |
| CC(C)[N+](=O)[O-] | inactive | inactive | inactive | inactive | inactive | inactive | inactive | inactive | inactive | inactive | inactive | inactive | inactive | inactive | – | inactive | inactive | – | inactive | – |
| CCCCCCCCCC(=O)O[C@H]1CC[C@H]2[C@@H]3CCC4=CC(=O)CC[C@@H]4[C@H]3CC[C@]12C | inactive | inactive | inactive | inactive | inactive | inactive | inactive | inactive | inactive | – | inactive | inactive | inactive | inactive | inactive | inactive | inactive | – | inactive | inactive |
| CC(C)(C)c1ccc(CSc2cnn(C(C)(C)C)c(=O)c2Cl)cc1 | inactive | inactive | inactive | inactive | inactive | inactive | inactive | inactive | inactive | inactive | inactive | inactive | inactive | inactive | inactive | – | – | – | – | – |
| Cc1nc2ccccc2c(=O)n1-c1ccccc1Cl | inactive | inactive | inactive | inactive | inactive | inactive | inactive | inactive | inactive | inactive | inactive | inactive | inactive | inactive | inactive | inactive | inactive | – | – | – |
| CCOC(=O)COc1cc(-c2nn(C)c(OC(F)F)c2Cl)c(F)cc1Cl | inactive | inactive | inactive | inactive | inactive | inactive | inactive | inactive | inactive | inactive | inactive | – | inactive | inactive | inactive | – | – | – | – | inactive |
| CC[C@]1(O)CC[C@H]2[C@@H]3CCC4=CCCC[C@@H]4[C@H]3CC[C@@]21C | inactive | inactive | inactive | inactive | inactive | inactive | inactive | inactive | inactive | inactive | – | – | – | inactive | inactive | inactive | inactive | – | inactive | – |
| C[C@@H](Oc1ccc(Cl)cc1Cl)C(=O)O | inactive | inactive | inactive | inactive | inactive | inactive | inactive | inactive | inactive | inactive | inactive | inactive | inactive | inactive | inactive | – | inactive | – | – | inactive |
| CCCCCCCCCCCCCCCCCCn1cc[n+](C)c1 | 19.2 µM (active) | inactive | inactive | inactive | inactive | inactive | inactive | inactive | inactive | inactive | inactive | – | inactive | inactive | inactive | – | inactive | – | – | – |
| COC(=O)C(C)N(C(=O)Cc1ccccc1)c1c(C)cccc1C (stereo unspecified) | inactive | inactive | inactive | inactive | inactive | inactive | inactive | inactive | inactive | inactive | inactive | inactive | inactive | inactive | inactive | – | inactive | – | – | inactive |
| N#Cc1ccc(N(CC(N)=O)CC(F)(F)F)cc1C(F)(F)F | inactive | inactive | inactive | inactive | inactive | inactive | inactive | inactive | inactive | – | inactive | inactive | inactive | inactive | inactive | inactive | – | inactive | – | inactive |
| COc1cccc([C@@]2(O)CCCC[C@@H]2CN(C)C)c1 | inactive | inactive | inactive | inactive | inactive | inactive | inactive | inactive | inactive | – | – | – | – | inactive | – | inactive | inactive | inactive | inactive | – |

— PubChem BioAssay (Tox21)
